Data as given in PubChem BioAssay AID1159580 (chemical genetic matrix, 2015).
Among all 5,500 compounds or so, about 2,000 (36%) were called active. About 18% were inconclusive and are not listed. No stated cut-off is given here; in the data, active means normalized growth mostly below about 0.91 (no sharp cut-off); inconclusive means no clear call, values can overlap the other calls; inactive means mostly above about 0.92. The list shows a part of the results.

Test: chemical genetic growth profiling, strain panel (AID 1159580);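 further: tested at 20 µM; growth read once vehicle control cultures reached saturation at 30 °C; 1 = growth at the plate median or of vehicle wells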
Settings: S. cerevisiae deletion strains, growth OD

Measured: normalized growth

C=Cc1c2[nH]c(c1C)Cc1[nH]c(c(C)c1C=C)C=C1N=C(C=c3[nH]c(c(C)c3CCC(=O)O)=C2)C(CCC(=O)O)=C1C
inactive: locus YAL013W, strain DEP1, stronger effect = lower value 0.99 | locus YAL040C, strain CLN3, stronger effect = lower value 0.989 | locus YCL061C, strain MRC1 (second series), stronger effect = lower value 1.01 | locus YDR363W, strain ESC2, stronger effect = lower value 1.05 | locus YER002W, strain NOP16, stronger effect = lower value 0.987 | locus YGR078C, strain PAC10, stronger effect = lower value 1.01 | locus YJR075W, strain HOC1, stronger effect = lower value 1.01 | locus YMR307W, strain GAS1, stronger effect = lower value 1.01 | locus YNL153C, strain GIM3, stronger effect = lower value 0.799 | locus YNL175C, strain NOP13, stronger effect = lower value 0.993 | locus YNL197C, strain WHI3, stronger effect = lower value 0.972 | locus YNL224C, strain SQS1, stronger effect = lower value 1.01 | locus YOR083W, strain WHI5 (second series), stronger effect = lower value 1.01
